Screens (PubChem)
A selection: hits, their analogues and other compounds. The true share with any hit is near 19%.
HepG2 tox – qHTS for Inhibitors of TGF-b: Cytotox Counterscreen; HepG2 CAGA-GFP viability, ATP luminescence, 18 h; Potency, µM (titrated, usually from 46.1 µM), for inactives: at the highest dose activity change, negative = cytotoxicity, usual class: cytotoxic; hit rate 0.76% among 410,000; also: potency is read from the fitted curve at half-maximal effect
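CellTiter-Glo luminescence gave cytotoxicity after 18 hours at 37 degrees C. The cells were HepG2 CAGA-GFP in 1% FBS DMEM, stimulated with 500 pg/mL TGF-beta after compound addition. %Activity was normalised to no-cell wells (complete cell-killing) and DMSO (no toxicity), and curves were fitted and classified.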
IL1B secr inh – qHTS for Inhibitors of Inflammasome Signaling: IL-1-beta AlphaLISA Primary Screen; THP-1 LPS/ATP IL-1B secretion, AlphaLISA, 16 h; active compounds read low; activity change, % at 57.5 µM; hit rate 4.7% among 360,000; AID 743279, 2014; in the data active = activity change below about -50%; inconclusive = mostly about -30% to -49%; also: % is scaled to controls: 0 for no effect and ±100 for the full control effect
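THP-1 cells pretreated 1 hr with compounds (up to 57.5 uM final), then stimulated with LPS (250 ng/mL final) plus ATP (1.25 mM final); secreted IL-1B measured by AlphaLISA after 16 hr, decreased signal indicating inhibition.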
DT40 TDP1 no CPT – qHTS for Inhibitors of human tyrosyl-DNA phosphodiesterase 1 (TDP1): qHTS in cells in absence of CPT | hit rate 15% among 420,000 | Potency, µM (titrated, usually from 46.2 µM), without a hit: at the highest dose activity change, negative = growth inhibition, actives largely listed as inhibitors | AID 686978, 2013 | DT40 Tdp1-/- hTDP1 cells, no CPT, ATP luminescence, 48 h; also: potency is read from the fitted curve at half-maximal effect; % is scaled to controls: 0 for no effect and ±100 for the full control effect; nearly all actives have a fitted effect of over 55% in size
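Luminescent ATP content (CellTiter-Glo) served as the growth readout. Knockout chicken DT40 cells expressing human TDP1 were exposed to compounds without camptothecin for a minimum 48 hr at 37 °C.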
DT40 TDP1 CPT – qHTS for Inhibitors of human tyrosyl-DNA phosphodiesterase 1 (TDP1): qHTS in cells in presence of CPT. AID 686979, 2013. chicken DT40 Tdp1-/-;hTDP1 cells + 20 nM CPT, ATP luminescence, 48 h. Potency, µM (doses to about 46.2 µM), for the others: at the top dose activity change, negative = growth inhibition, most hits filed as inhibitors. hit rate 12% among 420,000; also: potency is read from the fitted curve at half-maximal effect; % is scaled to controls: 0 for no effect and ±100 for the full control effect; nearly all actives have a fitted effect of over 55% in size
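Cell growth measured by CellTiter-Glo luminescence after a minimum 48 h, 37 C compound exposure with 20 nM CPT in Tdp1-knockout DT40 cells stably expressing hTDP1, seeded 400/well; qHTS titration format.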
TGFb SMAD3 inh – qHTS for Inhibitors of TGF-b. hit rate 1.2% among 410,000. HepG2 CAGA-GFP TGF-b/SMAD3 reporter, GFP fluorescence, 18 h; TGF-beta stimulated, 500 pg/mL final. Potency, µM (doses to about 46.1 µM), inactives show at the top dose activity, negative = inhibition, most hits filed as inhibitors. AID 588855, 2011; also: potency is read from the fitted curve at half-maximal effect; % is scaled to controls: 0 for no effect and ±100 for the full control effect; nearly all actives have a fitted effect of over 65% in size
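HEPG2 CAGA-GFP reporter cells (1000/well, DMEM with 1% FBS) received compounds, then recombinant TGF-beta at 500 pg/mL final for 18 hours at 37 degrees C. Per-cell GFP summed per well was normalised to unstimulated and stimulated DMSO controls before curve fitting.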
TDP1 inh – qHTS Assay for Inhibitors of Tyrosyl-DNA Phosphodiesterase (TDP1); Tyrosyl-DNA phosphodiesterase 1 (Homo sapiens), Q9NUW8; recombinant TDP1, AlphaScreen DNA substrate cleavage; Potency, µM (titrated, usually from 130 µM), without a hit: top-dose activity change, negative = inhibition, usual class: inhibitors; hit rate 0.28% among 350,000; also: potency is read from the fitted curve at half-maximal effect; % is scaled to controls: 0 for no effect and ±100 for the full control effect; nearly all actives have a fitted effect of over 40% in size
Target sequence (Q9NUW8 whole entry, looked up): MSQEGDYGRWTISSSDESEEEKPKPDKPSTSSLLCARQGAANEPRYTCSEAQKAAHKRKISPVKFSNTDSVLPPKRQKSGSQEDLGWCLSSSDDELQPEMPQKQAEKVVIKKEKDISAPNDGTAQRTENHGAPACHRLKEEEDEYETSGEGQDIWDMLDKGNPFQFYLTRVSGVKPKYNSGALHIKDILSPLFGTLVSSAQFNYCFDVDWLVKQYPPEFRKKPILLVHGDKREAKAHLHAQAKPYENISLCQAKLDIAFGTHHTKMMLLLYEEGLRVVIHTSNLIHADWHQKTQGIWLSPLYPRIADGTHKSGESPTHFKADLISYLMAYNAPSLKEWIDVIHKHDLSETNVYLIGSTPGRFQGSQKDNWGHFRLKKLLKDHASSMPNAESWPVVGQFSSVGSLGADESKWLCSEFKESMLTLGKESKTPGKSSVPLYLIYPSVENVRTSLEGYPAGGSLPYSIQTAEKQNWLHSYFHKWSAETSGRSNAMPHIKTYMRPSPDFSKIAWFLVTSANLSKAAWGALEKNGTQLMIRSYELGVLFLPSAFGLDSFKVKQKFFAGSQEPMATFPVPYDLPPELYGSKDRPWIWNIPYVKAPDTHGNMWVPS
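Here, a 5' biotin and 3' phosphotyrosine-FITC DNA oligonucleotide reports Tdp1 activity: intact substrate bridges AlphaScreen beads, while cleavage leaves a 3' phosphate and drops signal. All incubations at room temperature.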
The depositor's hits bear a star; u = inconclusive; x = no result given; [ ] = another dose, or the depositor's remark. Unless noted, calls follow the shape of the dose curve; as a rule, active = well fitted curve in the direction sought with a large enough effect; inconclusive = small, poorly fitted or top-dose-only effect, or another doubt; inactive = no such curve, though single readings can be large; an effect the other way counts as inactive or inconclusive.

SMILES	HepG2 tox	IL1B secr inh	DT40 TDP1 no CPT	DT40 TDP1 CPT	TGFb SMAD3 inh	TDP1 inh
CCSc1nnc(NC(=O)[C@@H](NC(=O)c2ccc(C(C)(C)C)cc2)C(C)C)s1	0%	27	21µM*	26µM*	u	6%
Nn1c(SCC(=O)Nc2c(Cl)cccc2Cl)nncc1=O	-2%	-24	-1%	18%	-19%	-20%[0.505 µM]
O=C(Nc1cn(-c2ccccc2)nc1-c1ccc(Cl)cc1)c1ccccc1	1%	4	u	u	5%	-3%
Cn1c(C(=O)N[C@@H](C(=O)O)c2ccccc2)cc2cc(F)ccc21	0%	7	13%	29%	26%	x
COC(=O)c1c(-c2cccs2)csc1NC(=O)c1ccc(OC)c(OC)c1	1%	x	9.2µM*	12µM*	4%	-12%
CCN(c1ccccc1)S(=O)(=O)c1ccc(NC(=O)c2cc(=O)c3c(C)cc(C)cc3o2)cc1	0%	x	-17%	2%	-20%	-1%
COc1cc(Cl)ccc1OC1(C)CCN(Cc2c(F)cccc2F)C1 (configuration not stated)	-30%	9	u	u	8%	x
CCOc1ccccc1C(=O)Nc1cc(-c2ccc(C)cc2)no1	-16%	x	u	u	-1%	-1%
Cc1ccc(-n2nc(C)c3nc(CCC(=O)Nc4cccc(C)c4C)c(=O)n(C)c32)cc1	3%	x	-1%	-11%	-12%	4%
CCOc1ccc(-c2nnc(SCC(=O)Oc3ccccc3)o2)cc1	4%	x	-5%	u	4%	3%
CC(=O)Oc1ccc(-c2nc(-c3ccccc3)no2)cc1	-43%	x	u	u	-5%	x
O=C1CCc2cc(S(=O)(=O)Nc3cc(F)cc(Cl)c3)c(F)cc2N1	x	x	x	x	x	-1%
CCOC(=O)c1[nH]c(C)c(CCC(=O)N2CCN(c3cccc(OC)c3)CC2)c1C	1%	x	u	u	11%	5%
O=C(COc1ccccc1)N=C1SC2CS(=O)(=O)CC2N1c1ccc(F)cc1F (configuration not stated)	4%	-4	-1%	-14%	0%	9%
COc1ccc(N2COC3c4cccc5cccc(c45)C32)cc1 (configuration not stated)	-18%	-10	8.2µM*	5.8µM*	-11%	5%
O=C(O)c1ccccc1NS(=O)(=O)c1cccc(-n2sc3ccccc3c2=O)c1	-12%	-93*	8.2µM*	15µM*	-2%	u
O=C(C1=C[C@H](c2csc3ccccc23)C[C@H](OCc2ccc(CO)cc2)O1)N1CCCCCCC1	-27%	-20	21µM*	u	u	x
NC(=O)c1cccc(-c2csc(C(O)c3ccccc3)n2)c1 (configuration not stated)	5%	6	-2%	u	3%	x
Cc1ccc(S(=O)(=O)N2CCCCC2CCNC(=O)C(=O)NC2CCCC2)cc1 (configuration not stated)	-8%	7	21µM*	u	-12%	9%
CCc1ccc(-c2nc(SCC(=O)NCCOC)c(-c3ccc(C)cc3)[nH]2)cc1	-13%	x	u	-25%	-30%	0%[12.3 µM]
O=C(CN1C(=O)C2(OCCO2)c2cc(Br)ccc21)NO	-3%	-55*	-12%	19%	11%	x
NCCCC[C@H](N)c1nnc([C@H](CCC(=O)O)NC(=O)C2CCNCC2)o1	0%	6	-1%	-6%	-25%	4%
COc1cc2nc(N3CCCN(C)CC3)nc(NC3CCN(C)C3)c2cc1OC (configuration not stated)	-9%	x	18µM*	13µM*	u	x
CCc1nc(C)c(C(=O)N2CCCC(C(=O)Nc3cccc(-c4cccc(C)c4)c3)C2)o1 (configuration not stated)	-12%	-82*	10µM*	13µM*	-26%	3%
CC(=O)c1cccc(S(=O)(=O)N2CCCC(c3nc(-c4ccc(C)o4)no3)C2)c1 (configuration not stated)	-13%	-12	u	18µM*	-5%	7%
SMILES	HepG2 tox	IL1B secr inh	DT40 TDP1 no CPT	DT40 TDP1 CPT	TGFb SMAD3 inh	TDP1 inh
O=C(N/N=C/c1cccc(Oc2ccccc2)c1)c1cccc(O)c1	-16%	-5	u	u	-29%	5%[56.1 µM]
CCOc1cc(C(=S)N2CCOCC2)ccc1OS(=O)(=O)c1ccccc1	-5%	-24	u	u	u	5%
CCCCCOc1ccc(Br)cc1/C(C)=N/NC1=NCCN1	-51%	-103*	4.6µM*	5.8µM*	u	4%
COC(=O)c1ccc(C(NC(=O)OCc2ccccc2)/C(C)=C/[C@@H](C)C(=O)NCc2nn(-c3ccccc3)nc2C)cc1 (some centres not stated)	x	x	x	x	x	4%
Cc1ccc(S(=O)(=O)N2CCN(c3ccccc3)CC2)s1	-9%	-7	-4%	2%	-2%	-1%
COC(=O)Cc1c(C)nc2nc(NCc3ccc(Br)cc3)[nH]n2c1=O	0%	x	-6%	-14%	28%	7%
O=C(CCCOc1ccc(Cl)cc1Cl)N/N=C/c1ccccc1	-58%	-21	u	u	u	-3%
CCOC(=O)N1CCC(NC(=S)Nc2ccc3nc(N4CCN(C)CC4)cc(C)c3c2)CC1	-21%	-100*	u	-18%	u	3%
COc1ccc(CNC(=O)O[C@@H]2C[C@H]3C(=O)N(c4ccccc4)C(=O)[C@H]3[C@@]3(CN(S(=O)(=O)c4ccc(C)cc4)C[C@H]3C)[C@@H]2O)cc1OC	-13%	-64*	26µM*	u	u	x
O=C(Nc1ccc(S(=O)(=O)N2CCCC2)cc1)c1ccc2c(=O)n3c(nc2c1)CCCCC3	-6%	-5	16µM*	u	u	0%
CCOC(=O)c1c(-c2ccccc2)csc1NC(=O)c1cc(S(=O)(=O)N2CCOCC2)ccc1C	9%	-7	u	7.3µM*	7%	6%
CCc1ccccc1Nc1cc(C(=O)NC(C)c2ccccc2)c2ccccc2n1 (configuration not stated)	-24%	x	u	29µM*	u	-2%
N#Cc1ccc(N2CCc3ccccc3C2)c([N+](=O)[O-])c1	-5%	-28	23µM*	-13%	4%	6%
CC(O)(Cc1ccccn1)Cc1ccccn1	15%	10	7%	31%	17%	x
CC(C)(C)n1nnnc1C(CCc1ccccc1)N1CCN(C/C=C/c2ccccc2)CC1 (configuration not stated)	-8%	-27	15µM*	u	u	x
